Compound activity from PubChem BioAssay.
ATG4B inh: ATG4B protease inhibitors, primary screen, biochemical, fluorescence, uHTS. ATG4B cleavage of LC3-PLA2, NBD-HPC fluorescence, 1 h. actives 0.51% (n = 340,000). AID 504462, 2011. Cysteine protease ATG4B (Homo sapiens), Q9Y4P1. inhibition, % at 8.33 µM; in the data active = inhibition above about 40%
Target sequence (Q9Y4P1 whole entry, looked up): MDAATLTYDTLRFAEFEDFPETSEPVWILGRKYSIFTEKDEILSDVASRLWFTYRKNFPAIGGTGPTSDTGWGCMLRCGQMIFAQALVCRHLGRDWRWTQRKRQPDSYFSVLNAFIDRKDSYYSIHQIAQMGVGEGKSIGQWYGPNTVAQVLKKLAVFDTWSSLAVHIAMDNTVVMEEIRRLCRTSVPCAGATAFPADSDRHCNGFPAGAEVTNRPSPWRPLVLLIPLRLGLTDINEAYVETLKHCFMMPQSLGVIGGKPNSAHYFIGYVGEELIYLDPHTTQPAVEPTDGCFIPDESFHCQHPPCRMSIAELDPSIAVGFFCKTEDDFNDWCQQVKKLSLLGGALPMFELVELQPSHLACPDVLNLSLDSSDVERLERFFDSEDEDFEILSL
FAS-TE inh: FAS thioesterase domain inhibitors, primary screen, biochemical, fluorescence intensity, uHTS; Fatty acid synthase (Homo sapiens), P49327; recombinant FAS-TE, OMFH fluorogenic substrate, fluorescence endpoint; inhibition, % at 15 µM; actives 0.67% (n = 360,000); AID 602261, 2012;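 active = compounds whose normalised, plate-corrected inhibition of enzyme fluorescence in the single-dose primary screen is 50% or more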
SUMO Mot1 rescue: yeast Mot1-301 growth rescue at high temperature, primary screen, SUMOylation pathway inhibitor project, S. cerevisiae, ATP luminescence, 38.5C | S. cerevisiae Mot1-301 growth rescue; percent above DMSO median, 100 means doubled | growth rescue, % at 18.8 µM | actives 1% (n = 320,000);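 active = every valid replicate shows activation above 250% relative to neutral control wells; inactive = the rest, any valid replicate at or below 250%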
Calb FLC: C. albicans growth inhibition with fluconazole, primary screen, CaCi-2 strain, Alamar Blue fluorescence | C. albicans CaCi-2 (fluconazole-resistant clinical isolate) + fluconazole, 48 h | AID 1979, 2009 | actives 0.57% (n = 300,000) | growth inhibition, % (no concentration beside the values);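 active = growth inhibition above about 58% in most replicates, limit read from the data, passing the limit was not always enough; inconclusive = exactly half the replicates above a set limit; inactive = most replicates below a set limit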;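 note: all wells also contain fluconazole at 8 µg/ml as a sub-toxic cotreatment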
NadD block: inhibitors of S. aureus NadD, primary screen, biochemical, colorimetric, uHTS; Nicotinate-nucleotide adenylyltransferase NadD (Staphylococcus aureus N315); purified NadD enzyme, colorimetric absorbance read-out; inhibition, % at 20 µM; actives 0.78% (n = 360,000); AID 602399, 2012; in the data active = inhibition above about 26%
Yeast Mot1 SUMO: growth restoration of Mot1-301 yeast on galactose, dose response, SUMO pathway inhibitor project, whole organism, S. cerevisiae, ATP luminescence, cherry-picked samples. shares compounds with SUMO Mot1 rescue. S. cerevisiae Mot1-301 galactose growth, 24 h; -100 = growth of slx-deleted rescue strain. growth activity, percent, % at 42 µM. 2,300 tested, under 10 active;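 active = Signal drops as the depositor expects, and the fitted half-maximal dose is no more than ten times the top valid tested dose; inconclusive = Poor fit, or a flat curve whose signal drops by 30% to 70%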;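 note: more negative values mean stronger growth rescue toward the control strain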
A number is an active result; n = inactive; u = inconclusive; x = no result shown; + = active, no number. Most compounds without a hit are left out; they make up all but 3.1% or so of the library.

SMILES	ATG4B inh	FAS-TE inh	SUMO Mot1 rescue	Calb FLC	NadD block	Yeast Mot1 SUMO
COc1ccc(NC(=S)Nc2ccc(OC)cc2OC)c(OC)c1	n	n	n	n	n	x
CC(=O)Nc1cccc(NS(=O)(=O)c2cc3c4c(c2)CCN4C(=O)CC3)c1	n	n	n	n	n	x
COc1ccccc1-c1cc(C(=O)N2CCCc3ccccc32)no1	n	n	n	n	n	x
O=C(N/N=C/C(Br)=C/c1ccccc1)c1n[nH]c2c1CCC2	n	n	507.8	n	n	n
CN(C)c1ccc2nc3ccc(=[N+](C)C)cc-3sc2c1	n	n	557	x	n	n
CCOC(=O)N1CCN(C(=O)c2ccc3ccccc3c2)CC1	n	n	379.2	n	n	n
COC(=O)CC1C(=O)NCCN1C(=O)c1cc(OC)c(OC)cc1OC (configuration not stated)	n	n	n	n	n	x
O=C(CCCn1cnc([N+](=O)[O-])n1)Nc1cccc2ccccc12	n	n	408.2	n	n	n
NC(=O)NC(=O)COC(=O)/C=C/c1cccs1	n	n	405.0	n	n	n
CC(C)C[C@@H]1CN(CCCC[C@H]2CNC(=O)C(=O)N2CCC2CCCCC2)C(=O)C(=O)N1Cc1ccccc1	x	n	x	x	n	x
C=CCOC(=O)C(C#N)c1nc2ccccc2nc1N1CCN(Cc2ccccc2)CC1 (configuration not stated)	n	n	501.2	n	n	n
Cn1c(=O)c2c(ncn2CC(=O)N2CCCCCC2)n(C)c1=O	n	n	+	n	n	n
CC1CCCC(C)N1CCCNC(=O)c1csc2c1CCCCC2 (configuration not stated)	n	n	458.8	n	n	n
Cc1cc(CNC(=O)C2CCC(=O)N(Cc3ccccc3F)C2)on1 (configuration not stated)	n	n	654	n	n	n
COc1ccc(N2CC(C(=O)N(C)CC(=O)Nc3ccc(Cl)c(C(F)(F)F)c3)CC2=O)c(OC)c1 (configuration not stated)	n	n	n	n	n	x
CC1CCN(C(=O)Cn2cnc3c2c(=O)n(C)c(=O)n3C)c2ccccc2S1 (configuration not stated)	n	n	761.2	n	n	n
COc1ccc(NS(=O)(=O)c2cccc(C(=O)NNC(=O)c3cc(S(N)(=O)=O)ccc3OC)c2)cc1	n	n	n	n	n	x
CCCn1c(SCC(=O)NC2CCCC2)nc2c1c(=O)n(C)c(=O)n2C	n	n	n	n	n	x
Cc1ccc(C(=O)C2CC2)cc1C	n	n	x	x	n	x
COCC(C)n1c(-c2ccc3c(c2)NC(=O)CO3)csc1=Nc1ccc(OC(F)F)cc1 (configuration not stated)	n	n	531.8	n	n	n
Cc1cc(N)nc(=O)n1C1CC(O)C(CO)O1 (configuration not stated)	n	n	x	x	n	x
Cc1occc1-c1nnc(SCC(=O)N2CCN(c3ccccc3)CC2)n1C	n	n	494.6	n	n	n
CCCCNC(=O)CSc1nc(Cc2ccccc2)nc2ccccc12	n	n	n	n	n	x
O=c1oc2cc(S(=O)(=O)NCCCO)ccc2c2ccc(S(=O)(=O)NCCCO)cc12	n	n	461	n	n	n
O=C1c2ccccc2S(=O)(=O)N1Cc1cc(=O)n2ccsc2n1	n	n	383	n	n	n
SMILES	ATG4B inh	FAS-TE inh	SUMO Mot1 rescue	Calb FLC	NadD block	Yeast Mot1 SUMO
CCCCCC(=O)Nc1nnn(CCC)n1	n	n	+	n	n	n
Clc1cccc(Cl)c1CSc1nnc(CN2CCOCC2)n1-c1ccccc1	n	n	n	n	n	x
COc1ccccc1NC(=O)CSc1nc(N)c(C#N)cc1C#N	n	n	n	n	n	x
CCN(CC)c1nc(Nc2ccc(Cl)cc2)nc(OCC#N)n1	n	n	735	n	n	n
COC(=O)Nc1ccc(S(=O)(=O)N2CCCC(C(=O)NC3CCS(=O)(=O)C3)C2)cc1 (configuration not stated)	n	n	387.0	n	n	n
COc1ccccc1CNC(=O)COC(=O)c1ccc(C)c(S(=O)(=O)N2CCOCC2)c1	n	n	n	x	n	x
CCN1C(=NCCc2cccs2)N[C@@H](c2cccs2)C(C(=O)OC)=C1C	n	n	n	n	n	x
O=C(Cn1nc(C(F)(F)F)c2c1CCCC2)N1CCOCC1	n	n	772.3	n	n	n
COc1cccc(Cn2cnc3c(NS(=O)(=O)c4cccc(Cl)c4Cl)c(C)c(C)cc32)c1	n	n	411	n	30	n
COC(=O)N/N=C/c1ccc(-c2cccc(Cl)c2)o1	n	n	n	u	n	x
COc1ccc(/C(O)=C2/C(=O)C(=O)N(CCN3CCNCC3)C2c2cccc([N+](=O)[O-])c2)cc1 (configuration not stated)	n	n	n	n	n	x
CCN1C(=O)[C@@H]2[C@@H](c3ccc(-c4ccc(C(C)=O)cc4)c(OC)c3)N3CCC[C@@]3(C(=O)OC)[C@@H]2C1=O	n	n	n	x	n	x
CCc1nnc(NC(=O)c2cc(Cl)ccn2)s1	n	n	n	u	n	x
N[C@@H](Cc1ccc(O)c(O)c1)C(=O)O	n	n	x	x	n	x
CCOc1ccc(C(=O)c2cccs2)cc1	n	n	386.6	n	n	n
Oc1ccc2ccccc2c1/C=N/Nc1ccccc1	n	n	n	n	n	x
COc1cccc(C(=O)NCC(=O)N/N=C/c2ccc3c(c2)OCO3)c1	n	n	n	n	n	x
Cc1ccc(C(=O)/C=C/Nc2ccccc2C(N)=O)cc1	n	n	480.9	n	n	n
CC(C)NS(=O)(=O)c1ccc(NC(=O)C(C)OC(=O)C2CCC2)cc1 (configuration not stated)	n	n	n	x	n	x
COc1ccc(CNC(=O)c2cc(=O)c3cc(C)cc(C)c3o2)cc1	n	n	+	n	n	n
CN(C(=O)c1cncc(Br)c1)C1C2CC3CC(C2)CC1C3 (configuration not stated)	n	n	779.5	n	n	n
Clc1ccc(CSc2nnc(CN3CCOCC3)n2-c2ccccc2)cc1Cl	n	n	588	n	n	n
Cc1c(Cl)c([N+](=O)[O-])nn1CC(=O)NC12CC3CC(CC(C3)C1)C2	n	n	952	n	n	n
Nc1ccc(CCNc2ncnc3c2ncn3[C@@H]2O[C@H](CO)[C@@H](O)[C@H]2O)cc1	n	n	n	x	n	x
CC(=O)N1CCC2(CC1)CC(=O)c1cc(OCC(=O)N3CCCC3)ccc1O2	n	n	488.3	n	n	n
CCOC(=O)C1CCN(C(=O)CCC2CCCC2)CC1	n	n	n	n	n	x
COc1cc(/C=C(\C#N)C(=O)Nc2ccc(C(=O)O)cc2)ccc1OC(=O)c1cccc(F)c1	n	n	826.7	n	n	n
